# Test results taken from publication PMC5540273 (PLoS ONE, 2017).
# System: CSNK1A1
# Settings: concentration: 1 μM, replicates: in singlicate; n = 1
# 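Note: KINOMEscan kinase panel screen.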
row,Compound,%Inh [%]
1,COc1ccc(NC(=O)Nc2ccc(C)c(-c3ccc(C(=O)Nc4ccncc4)cc3)c2)cc1 [GSK1398475],0
2,Clc1ccc(-c2cc(-c3c[nH]nc3-c3ccccn3)ccn2)cc1 [GW681251],18
3,CC(C)(C)OC(=O)NC1CCCN(c2cc(-c3ccc4c(N)n[nH]c4c3)nc(N)n2)C1 (stereo not shown) [GSK2286096],0
4,CSc1ccc(NC2=C(c3ccccc3Cl)C(=O)NC2=O)cc1 [SB-342411],0
5,COC(=O)c1cccc(NC(=O)NCCNc2ccnc(Nc3ccc(F)cc3)n2)c1 [GSK1379883],0
6,Fc1cccc(COc2ccc(Nc3ncnc4sc(-c5ccc[nH]5)cc34)cc2Cl)c1 [GW707818],0
7,c1ccc(-c2ccc3c(-c4ccnc(Nc5ccc6c(c5)OCCO6)n4)cnn3n2)cc1 [GW818941],40
8,Fc1cccc(COc2ccc(Nc3ncnc4cc[nH]c34)cc2Cl)c1,2
9,COc1cc2c(Nc3cccc(NC(=O)c4ccccc4)c3)ncnc2cc1OCCCN1CCOCC1 [GSK223810],62
10,COc1ccc(NC(=O)c2ccc(-c3cc(-c4nnc(C)o4)ccc3C)cc2)cc1 [GW595885],0
11,Cl.Fc1ccccc1COc1ccc(Nc2ncnc3ccc(-c4nnc(C(F)(F)F)o4)cc23)cc1Cl [GW424170],0
12,CNc1nccc(-c2c(-c3ccc(F)cc3)ncn2CCCN2CCOCC2)n1 [SB-222516],0
13,Cc1cc(N2CCC(NS(=O)(=O)c3ccc(F)cc3)CC2)nc(Nc2cccc(C#N)c2)n1.O=C(O)C(F)(F)F [GSK1653537],25
